# Measurements reported in PubChem BioAssay (NCI).
# About 79,000 compounds went through this panel and 15% of them were active in at least one assay; those are over-represented in the sample as a whole. Values without a mark were called inactive. The source made the active and inactive calls. Rule as the data show it: active = growth inhibition above about 70%; inactive = the rest.
# Tests used:
# [1] = NCI Yeast Anticancer Drug Screen. Data for the rad50 strain (AID 155);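 also: 0% = growth of vehicle-only cultures of the same strain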; settings: S. cerevisiae rad50 strain growth inhibition; at 50.0 µM; active compounds read high
# How it was run: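 Genetically altered yeast (DNA repair pathway); compound treatment; growth inhibition vs vehicle ctrl.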
# [2] = NCI Yeast Anticancer Drug Screen. Data for the mec2-1 strain (AID 157); settings: S. cerevisiae mec2-1 strain, at 50.0 µM, active compounds read high
# How it was run: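 Test agents were screened against the mec2-1 yeast strain, with defined DNA repair or cell cycle alteration. Growth was scored as inhibition against vehicle-only controls.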
# [3] = NCI Yeast Anticancer Drug Screen. Data for the sgs1 mgt1 strain (AID 161);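 also: 0% = growth of cultures given vehicle only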; settings: S. cerevisiae sgs1 mgt1 strain, at 50.0 µM, active compounds read high
# How it was run: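 Test agents were incubated with a DNA-repair-mutant yeast strain. Growth was then read and compared against vehicle-treated controls.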
# [4] = NCI Yeast Anticancer Drug Screen. Data for the cln2 rad14 strain (AID 165);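 also: 0% = growth equal to vehicle treated cultures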; settings: S. cerevisiae cln2 rad14 strain, at 50.0 µM, active compounds read high
# How it was run: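 Growth of compound-exposed yeast (cln2 rad14 genotype) measured and expressed as inhibition relative to vehicle.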
# [5] = NCI Yeast Anticancer Drug Screen. Data for the bub3 strain (AID 167); settings: S. cerevisiae bub3 mutant strain, at 50.0 µM, active compounds read high
# How it was run: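 Yeast carrying a defined mutation is treated with each compound, and growth is compared with that of vehicle-exposed cells to give inhibition.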
# [6] = NCI Yeast Anticancer Drug Screen. Data for the mlh1 rad18 strain (AID 175); settings: S. cerevisiae mlh1 rad18 strain growth inhibition; at 50.0 µM; active compounds read high
# How it was run: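 In this whole-cell yeast screen, a strain with altered DNA damage repair is challenged with compound, and its growth is measured against matched vehicle-treated controls.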
Compound,growth inhibition [1],growth inhibition [2],growth inhibition [3],growth inhibition [4],growth inhibition [5],growth inhibition [6]
CCC(=O)OCc1ccc(Cl)cc1,23.9%,11.4%,7.9%,8.6%,12.4%,4.9%
C=CCSc1nc2ccc(NCn3c(=S)sc4ccccc43)cc2s1,71.7% (active),65.2%,85.7% (active),47.1%,41.9%,56.7%
CCOC(=O)C1(C(O)(C2CC2)C2(C(=O)OCC)CC2)CC1,-9.1%,-11.6%,-12.3%,-29.9%,13.1%,5.45%
COc1ccc(C2=NN(C(C)=O)C(c3cc(OC)c(OC)cc3N)S2)cc1OC (stereo unspecified) (tested in a mixture with another compound),16.2%,17.1%,32.1%,19.6%,12.9%,30.1%
CC(=O)OCC1(C)C(O)CCC2(C)C1CCC1CC3CC12CCC3(O)CO (stereo unspecified),12.2%,-26%,13.8%,2.95%,-23.4%,7.9%
CC(C)NC(=O)c1ccc(CBr)cc1,0.8%,9.05%,-10.1%,9.8%,10.4%,14.3%
COc1c(Cl)cc(Cl)c(C)c1C(C)C(=O)O (stereo unspecified),21.4%,5.85%,2.6%,16.3%,25.5%,10.9%
Cc1ccc(S(=O)(=O)N/N=C/c2ccccc2)cc1,5.7%,-0.5%,3.2%,-27.6%,8.7%,7.35%
CC(=O)C(CN1CCOCC1)C(C)(C)O (stereo unspecified),2.9%,31.8%,15.6%,-6.35%,2.8%,12.4%
Cc1nnc(N=Nc2c(O)[nH]c3ccccc23)[nH]c1=O,7.05%,1.2%,-6.65%,-0.2%,2.65%,16.1%
OCC1NCCCC1O (stereo unspecified),-17.5%,-25.6%,-22.9%,-8.55%,-18.1%,-10%
CC(C)CC(CC(C)C)OB(OC(CC(C)C)CC(C)C)OC(CC(C)C)CC(C)C,-27.8%,-15.3%,-14.6%,10.9%,-0.3%,-7.8%
Nc1cc([N+](=O)[O-])ccc1-c1ccc([N+](=O)[O-])cc1,3.25%,-2.2%,8.1%,10.2%,15.2%,-8.85%
CC(C)N(C(=O)c1cccc([N+](=O)[O-])c1)C(C)C,14.6%,11.2%,7.5%,-30.9%,-4.1%,15.8%
CC(=O)c1cccc(NC(=O)Oc2ccc(F)cc2Cl)c1,-2.3%,29.1%,18.8%,-13.6%,12.9%,-1.8%
OCC1CCCC(n2cnc3c(=S)nc[nH]c32)O1 (stereo unspecified),-8.4%,-21.8%,-20.2%,-10.7%,-42.2%,6.4%
CC(=O)/C(=C/N1CC(=O)NC1=S)C(=O)Nc1ccccc1,-21.6%,-23.2%,-31.4%,-0.35%,-32.6%,2%
Nc1nc(-c2ccccc2)cc2ccccc12,0.55%,-12.7%,1.65%,-18.7%,-13.2%,18.1%
O=C1c2ccccc2N(Cc2cccc(F)c2)C2=NCCCC12 (stereo unspecified),-4.2%,-39%,14.2%,0.35%,8.3%,0.35%
CCCCOP(=O)(OCCCC)/C(C#N)=C/c1ccco1,-67.7%,-65.6%,-50.1%,-42.1%,-29.8%,-79.4%
CCOC(=O)c1cc2c(nc1NCc1ccccc1)C(=O)CCCC2,7.95%,22%,30.8%,10.3%,26.4%,17.6%

Compound,growth inhibition [1],growth inhibition [2],growth inhibition [3],growth inhibition [4],growth inhibition [5],growth inhibition [6]
COC(=O)C(Nc1ccc(OC)cc1)c1ccccc1 (stereo unspecified),-3.85%,-1.35%,-8.6%,-21.6%,4%,-13.6%
COC(=O)/C=C(\S/C=C(/c1ccccc1)N1CCn2c(C(=O)c3ccccc3)c(C(=O)OC)c(C(=O)OC)c21)C(=O)OC,27.4%,32.6%,43.8%,11.4%,54.1%,15.2%
CC(=O)OCC1OC(Nc2[nH]c(=O)n(C)c(=O)c2C(=O)CCl)C(OC(C)=O)C(OC(C)=O)C1OC(C)=O (stereo unspecified),5.15%,18.5%,2.45%,-2.55%,-3.8%,-4.15%
CCCCCOc1ccc(C(=O)OC)cc1,-25.9%,-5.15%,6.2%,-22.8%,-0.1%,-20%
C=CCN1C(C)(C)NC(=S)C1(C)C,-20.8%,-4.9%,-1.7%,-5%,-6%,-2.35%
C#CCCOC1(OC)N=NC(C)(C)O1 (stereo unspecified),1.05%,0.9%,-6.95%,12.3%,-2.65%,-24.6%
CCCCS(=O)(=O)N(CCC)CCC,9.55%,-13.6%,5.25%,-18.1%,-3.95%,-13.3%
CC(C)(C)n1c(=O)n(C(=O)C(Cl)(Cl)Cl)n(C(=O)C(Cl)(Cl)Cl)c1=O,-13.8%,-16.6%,-14.6%,19.1%,-10.3%,-4.45%
CCC(CC)C(=O)NC(=O)NC(N)=O,2.7%,1.4%,3.35%,-4.7%,6.55%,-3.55%
Cc1c2ccccc2nc(CSCCO)[n+]1[O-],-10.8%,-22.1%,-7.95%,-2.1%,5.5%,-16.2%
C/C(=N\n1c(-c2ccccc2)nc2ccccc2c1=O)c1ccc(C)cc1,5.25%,7.8%,-2.7%,1.5%,4.95%,-1.75%
C=C(Cl)COc1ccc(-c2ccccc2)cc1,28.4%,6.9%,16.5%,-2.7%,-8.55%,1.2%
CC(=Nc1cccc(C(F)(F)F)c1)c1c(O)cc(C)oc1=O,9.25%,14.8%,24.9%,11.7%,28.2%,35.1%
CC(=O)OC1c2ccccc2Cc2ccccc21,21.5%,26.3%,4.1%,16.6%,19.1%,13.1%
C/C(=C(/C)c1cc[n+](C)cc1)c1cc[n+](C)cc1,74.4% (active),60.6%,67%,44.4%,56.3%,68.5%
S=c1[nH]ncc(SCc2ccccc2)c1SCc1ccccc1,2.95%,2.85%,-8.05%,-15.1%,7.1%,7.55%
COC(=O)c1cc(C(=O)c2ccccc2)cc2c1c(=O)[nH]c1ccccc12,-0.95%,-7.5%,-16.4%,-5.7%,-23.9%,6.75%
CCCCCCc1cc(-c2cc(CCCCCC)nc(N)n2)nc(N)n1,-4.25%,7.05%,0%,4.55%,-9.1%,16.4%
COc1ccc(/C(Nc2ccccc2)=C(\CCl)c2ccccc2)cc1OC,6.5%,7.75%,34.5%,5.1%,44.4%,9.25%
COC(=O)C1OC2(CCCC3CC32)O[C@H]1C(=O)OC (stereo partly specified),-8.35%,-10.2%,-20.6%,-13.2%,-13.8%,6.35%
